Pf Dd2 inh – blocks in vitro growth of P. falciparum Dd2. P. falciparum Dd2 growth, SYBR Green, 72 h. Potency, µM (top dose mostly 28.9 µM), usual class: inhibitors. hit rate 4.3% among 120,000. AID 1347417; active = well fitted inhibition curve with a large enough effect; note: nearly all actives have a fitted effect of over 65% in size
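Readout: SYBR Green fluorescence, 485 nm excitation, 535 nm emission, after ~16 h lysis at 37C. Before that, Dd2-infected red cells (2.5% hematocrit) grew 72 h with compound, 29 uM top final concentration.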
Each line names hits and unclear results; the compound was inactive in the other large screens. Many of the other results were omitted from the sample, so hits are more common in it than they were.

C[S+](=O)([O-])N1CC2(CCN(Cc3c[nH]c4ccccc34)CC2)Cc2ccccc21	Pf Dd2 inh 11µM
Cc1nc(N2CCC(NC(=O)c3cccs3)CC2)cc(C(F)(F)F)n1	Pf Dd2 inh 5.01µM
CCCS(=O)(=O)N1CC(c2noc(C3CCCN3CC3CC3)n2)C1 (configuration not stated)	none
Fc1ccc(-c2ccnc3ncnn23)cc1	none
Cc1nc(N2CCC(NC(=O)Cc3cccs3)CC2)cc(C(F)(F)F)n1	none
CN(C)C(=O)c1cc2c(s1)CCC(C(=O)N1CCN(c3cccc(Cl)c3)CC1)C2 (configuration not stated)	Pf Dd2 inh 5µM
Cn1nc(-c2ccc3ccccc3c2)cc1[C@H]1CN2CC[C@H]1C[C@@H]2COC(=O)Nc1ccccc1	none
COC(=O)c1ccc2nc(C[C@@H]3C[C@@H](C(C)C)[C@H](CN)C=C3C)[nH]c2c1	none
Cc1ccc(CNC(=O)CCC[C@@H]2[C@H]3CCCN4CCC[C@@H](CN2Cc2ccccc2)[C@@H]34)o1	Pf Dd2 inh 3.5µM
COc1ccc(C(=O)N2CC[C@H](c3nnc(-c4ccccc4)o3)C2)cc1	none
Cc1cc(C(=O)NCCc2noc(-c3ccccc3)n2)nn1C	none
O=C(CCC1CCCN(Cc2cccn2-c2ccccn2)C1)Nc1ccccc1F (configuration not stated)	Pf Dd2 inh 7.9µM
COCCN1C(=O)CS(=O)(=O)C12CCN(C(=O)c1ccc(OC)c(F)c1)CC2	none
COc1ccccc1-c1ccnc(N[C@H]2CO[C@H]3[C@@H]2OC[C@@H]3NS(=O)(=O)c2ccc(NC(C)=O)cc2)n1	none
COc1cccc(C(=O)N2C(C(=O)NC3CC3)COC23CCN(C(=O)c2ccc(Cl)cc2)CC3)c1 (configuration not stated)	none
COc1ccc(-c2nc3scc(CCNC(=O)c4cc(OC)cc(OC)c4)n3n2)cc1	Pf Dd2 inh 7.1µM
COc1ccc(-c2noc(C(=O)O)c2[C@@H](C)NC(=O)c2cc(C)n(C)n2)cc1	Pf Dd2 inh 3.16µM
COc1ccccc1NC(=O)COc1cccc(-c2nnc3n2CCCC3)c1	Pf Dd2 inh 0.631µM
CC(C)c1ccc(NC(=O)OC[C@H]2C[C@@H]3CCN2C[C@@H]3c2cc(C3CCCCC3)nn2C)cc1	none
Cc1ccc(CN2CC[C@H](c3nnc(-c4ccccc4)o3)C2)cc1	Pf Dd2 inh 10µM
CC1CCCCN1CCCNC(=O)Cn1ncc2c3ccccc3n(C)c2c1=O (configuration not stated)	none
Cc1ccc(C(=O)NC2CCN(c3cc(C(F)(F)F)nc(C)n3)CC2)cc1	none
CC1CCCCN1CCCNC(=O)Cn1ncc2c3ccccc3n(Cc3ccccc3F)c2c1=O (configuration not stated)	Pf Dd2 inh 5µM
CC(C)c1noc(-c2cccn3c(CNC(=O)c4ccccc4)nnc23)n1	none
Cc1nc(CN2CC3(CCN(C)C3)c3cc(C(=O)NCc4ccccc4)ccc32)cs1 (configuration not stated)	none
Cc1ccc(C(=O)N2CCN(C(=O)c3nnn4c3COC(c3ccccc3)C4)CC2)c(C)c1 (configuration not stated)	none
O=C(c1cc(F)ccc1Cl)N1C[C@@H](CO)[C@H](c2ccncc2)C1	none
CN(C)CCNC(=O)Cn1nc(N2CCN(c3ccccc3)CC2)ccc1=O	none
CCOC(=O)C1CCCN(C(=O)Cn2ncc3c4ccccc4n(Cc4ccccc4)c3c2=O)C1 (configuration not stated)	none
O=C(NC1CC1)c1ccc2nnc(-c3ccc(C(F)(F)F)cc3)n2c1	none
CCCNS(=O)(=O)c1cc(-c2nn3c(C)nnc3c3ccccc23)ccc1C	none
COCc1noc([C@@H]2CN(Cc3cccc(F)c3)C[C@H]2COC)n1	none
COc1ccc(C(=O)N[C@H]2C[C@H]3C(=O)NC[C@@H](CCC(=O)NCc4ccccc4)N3C2)cc1	none
CC1=C[C@@H](CNC(=O)NC2CCCCC2)[C@H](C(C)C)C[C@H]1Cc1nc2ccc(C)cc2[nH]1	none
O=C(NC1CC1)c1ccccc1OCC1CCCN(Cc2ccc(Br)o2)C1 (configuration not stated)	none
Cc1cccc(S(=O)(=O)N2CCCC(Cn3c(C4CC4)nc4cccnc43)C2)c1 (configuration not stated)	none
O=C(Cn1ncc2c3ccccc3n(Cc3ccccc3F)c2c1=O)N1CCCCCC1	Pf Dd2 inh 10µM
COc1ccccc1NC(=O)Cn1cnc2c(nc3n2CCCCC3)c1=O	none
O=C1N(CC2CC2)CCOC12CCN([S+](=O)([O-])c1ccc(C(F)(F)F)cc1)CC2	none
O=C(c1cc(=O)[nH]c2cc(F)ccc12)N1CCCC(CCc2ccc(F)cc2)C1 (configuration not stated)	none
COc1ccc2c(c1)C=C(CN1CCC(CO)(Cc3ccccc3Cl)CC1)CO2	Pf Dd2 inh 8.9µM
CCNC(=O)N1CCc2c(c(-c3nncn3-c3ccccc3)nn2C)C1	none
Cc1ccc2[nH]c(=O)c(CCC(=O)NC(C)C)cc2c1	none
Cn1cnnc1-c1nn(C)c2c1CN(C(=O)c1n[nH]c(=O)c3ccccc13)CC2	none
Cc1ccc(NC(=O)C2CCN(C(=O)c3nnn4c3COC(c3ccc(C)cc3)C4)CC2)cc1 (configuration not stated)	none
O=C(CCCN1C(=O)COc2ccc(C(=O)COc3cccc(Cl)c3)cc21)NCc1ccccc1	none
NCCCC(=O)N1CCCC(N2CCN(c3cccc(Cl)c3)CC2)C1 (configuration not stated)	none
Cc1nc(C)c(C(=O)N2CCc3n[nH]c(=O)n3CC2)s1	none
CC(C)(C)c1nc(C(=O)NCCc2ccc(Cl)cc2)n2ccncc12	Pf Dd2 inh 2.24µM
CCC(CC)C(=O)NC[C@H]1C[C@@H]2CCN1C[C@@H]2c1cc(-c2ccco2)nc(C)n1	none
CC1CCN([C@@H]2[C@H](O)[C@H](CO)O[C@@H]2CNC2CCOCC2)CC1	none
Cc1ccc(Cc2c(C)nc3nc(SCC(=O)NC(C)c4ccccc4)nn3c2C)cc1 (configuration not stated)	none
Cc1cc(C(=O)NCc2ccc(F)cc2)c2c(C3CCNC3)noc2n1 (configuration not stated)	none
COc1cccc(OCc2nc3ccccc3n2CCOc2ccccc2)c1	none
CN(C)CCNC(=O)c1ccc2nc(CCc3ccccc3)oc2c1	none
CCOc1ccc(-c2nnc(Nc3ccc(S(N)(=O)=O)cc3)c3ccccc23)cc1	none
COc1ccc(-c2nc3c(c(=O)[nH]2)CCN(C(=O)COc2ccc(F)c(F)c2)C3)cc1	none
CCN1C(=O)C2CC3(CCN(C(=O)c4cc(C)n(C)n4)CC3)CN2C1=O (configuration not stated)	none
COc1ccc(CN2CC[C@H](c3nnc(-c4ccncc4)o3)C2)cc1	none
Cn1nc(-c2ccccc2)cc1[C@H]1CN2CC[C@H]1C[C@@H]2CNS(=O)(=O)c1cccs1	none
Cc1ccc(-c2nnc([C@H]3CCN(Cc4ccc(CO)o4)C3)o2)cc1	none
COc1cccc(N2CCN(C(=O)C3CCCN(c4cnc5nccnc5c4)C3)CC2)c1 (configuration not stated)	none
COc1cc(NC(=O)CSc2nc(-c3ccc(C(C)C)cc3)no2)cc(OC)c1	Pf Dd2 inh 0.71µM
CC(=O)N1CCC2(CC1)CN(C(C)=O)Cc1ccccc1O2	none
COc1ccccc1-c1nnc([C@H]2CCN(Cc3ccc(F)cc3)C2)o1	none
COc1ccc(CCNC(=O)Cn2ccn3nc4c(c3c2=O)CCCC4)cc1OC	none
COc1ccccc1-c1nnc([C@H]2CCN(Cc3ccc(C(=O)O)cc3)C2)o1	none
C#CC(C)(C)NS(=O)(=O)c1cc(-c2nnc(Nc3ccc(C)cc3)c3ccccc23)ccc1C	Pf Dd2 inh 5.01µM
Cc1occc1C(=O)NC1CCc2nn(C)c(=O)n2CC1 (configuration not stated)	none
Cc1cc(C(=O)N2CCC(N3CC4CC(C3)[C@H]3CCCC(=O)N3C4)CC2)n(C)n1 (some centres not stated)	none
O=[S+]1([O-])NCC2(CCN(CC3CC3)C2)Oc2ncccc21 (configuration not stated)	none
